According to PubChem BioAssay:
Active and inactive are the calls of the source.

Experiments:
[1] = tested on: PRMT1 (protein arginine N-methyltransferase 1); assay: PRMT1 binders on small-molecule microarrays, primary screen, biochemical, small-molecule microarray, 635 nm fluorescence (AID 1088); conditions: small-molecule microarray binding, higher = more signal;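 further: binding of Prmt1 protein to compounds spotted on small-molecule microarray slides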
[2] = yeast growth modulation, basal conditions, primary screen, YJM789 clinical isolate, OD600, 24 h (AID 1089);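 further: growth of clinical yeast isolate S. cerevisiae YJM 789 seeded 1000 cells per well; test concentration not given here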; conditions: S. cerevisiae YJM789 growth, higher = more signal, called active from +8 up or from −8 down
[3] = fission yeast growth modulation, primary screen, strain 972, OD600, 24 h, no modulator (AID 1090);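 further: basal condition with compound alone and no growth modifier present; test concentration not given here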; conditions: S. pombe 972 growth, higher = more signal, called active from +8 up or from −8 down
[4] = S. cerevisiae growth modulation with rapamycin, primary screen, strain BY4716, OD600, 96 h (AID 1091); conditions: higher = more signal, called active from +8 up or from −8 down; further: test concentration not given here
[5] = target: Torsin-1A-interacting protein 2 (Homo sapiens) (UniProt Q8NFQ8); assay: LULL1 binders on small-molecule microarray, primary screen, cell lysate, human LULL1 lysate, 635/667 nm fluorescence (AID 1092); conditions: hLULL1 lysate binding, 635 nm fluorescence, higher = more signal;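 further: probe is lysate of COS7 cells overexpressing human LULL1; score merges per-feature 667 nm fluorescence with signal-to-noise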
Sequence of Torsin-1A-interacting protein 2 (Homo sapiens) (Q8NFQ8 whole entry, looked up): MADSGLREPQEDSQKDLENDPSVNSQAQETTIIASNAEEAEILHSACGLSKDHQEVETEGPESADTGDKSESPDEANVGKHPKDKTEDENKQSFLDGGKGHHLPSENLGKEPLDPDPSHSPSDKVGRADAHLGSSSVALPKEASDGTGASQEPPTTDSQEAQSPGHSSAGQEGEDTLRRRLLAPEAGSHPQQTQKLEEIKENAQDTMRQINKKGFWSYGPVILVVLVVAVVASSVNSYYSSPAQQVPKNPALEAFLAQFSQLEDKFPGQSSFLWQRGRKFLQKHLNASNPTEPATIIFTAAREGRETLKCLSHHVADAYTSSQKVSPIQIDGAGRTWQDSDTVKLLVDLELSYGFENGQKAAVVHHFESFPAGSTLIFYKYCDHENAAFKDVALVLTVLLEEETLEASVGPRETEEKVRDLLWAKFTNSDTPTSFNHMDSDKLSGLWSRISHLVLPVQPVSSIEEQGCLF

[6] = E. coli growth modulation, two-sided OD650, primary screen, E. coli filamentation project, strain DRC41, 24 h (AID 1093); conditions: OD650, 24 h, higher = more signal, called active from +8 up or from −8 down;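 further: MC1000 strain lacking acrAB efflux and sulA so SOS filamentation is blocked; test concentration not given here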
[7] = small-molecule microarray binders of probe aLefty2, primary screen, biochemical, biotinylated probe, 635/667 nm fluorescence (AID 1094); conditions: higher = more signal;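 further: score merges spot fluorescence near 667 nm with spot signal-to-noise ratio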
[8] = tested on: Noggin (protein binding on small-molecule microarray); assay: Noggin binders on small-molecule microarray, primary screen, biochemical, 635/667 nm fluorescence (AID 1095); conditions: 635 nm fluorescence, higher = more signal;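 further: score merges 667 nm feature fluorescence with signal to noise over triplicate slides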
[9] = target: Neurogenic locus notch homolog protein 3 (Homo sapiens) (UniProt Q9UM47); assay: NOTCH3 binders on small-molecule microarray, primary screen, biochemical, 635/667 nm fluorescence (AID 1096); conditions: NOTCH3 binding, 635 nm fluorescence, higher = more signal
Sequence of Neurogenic locus notch homolog protein 3 (Homo sapiens) (Q9UM47 whole entry, looked up): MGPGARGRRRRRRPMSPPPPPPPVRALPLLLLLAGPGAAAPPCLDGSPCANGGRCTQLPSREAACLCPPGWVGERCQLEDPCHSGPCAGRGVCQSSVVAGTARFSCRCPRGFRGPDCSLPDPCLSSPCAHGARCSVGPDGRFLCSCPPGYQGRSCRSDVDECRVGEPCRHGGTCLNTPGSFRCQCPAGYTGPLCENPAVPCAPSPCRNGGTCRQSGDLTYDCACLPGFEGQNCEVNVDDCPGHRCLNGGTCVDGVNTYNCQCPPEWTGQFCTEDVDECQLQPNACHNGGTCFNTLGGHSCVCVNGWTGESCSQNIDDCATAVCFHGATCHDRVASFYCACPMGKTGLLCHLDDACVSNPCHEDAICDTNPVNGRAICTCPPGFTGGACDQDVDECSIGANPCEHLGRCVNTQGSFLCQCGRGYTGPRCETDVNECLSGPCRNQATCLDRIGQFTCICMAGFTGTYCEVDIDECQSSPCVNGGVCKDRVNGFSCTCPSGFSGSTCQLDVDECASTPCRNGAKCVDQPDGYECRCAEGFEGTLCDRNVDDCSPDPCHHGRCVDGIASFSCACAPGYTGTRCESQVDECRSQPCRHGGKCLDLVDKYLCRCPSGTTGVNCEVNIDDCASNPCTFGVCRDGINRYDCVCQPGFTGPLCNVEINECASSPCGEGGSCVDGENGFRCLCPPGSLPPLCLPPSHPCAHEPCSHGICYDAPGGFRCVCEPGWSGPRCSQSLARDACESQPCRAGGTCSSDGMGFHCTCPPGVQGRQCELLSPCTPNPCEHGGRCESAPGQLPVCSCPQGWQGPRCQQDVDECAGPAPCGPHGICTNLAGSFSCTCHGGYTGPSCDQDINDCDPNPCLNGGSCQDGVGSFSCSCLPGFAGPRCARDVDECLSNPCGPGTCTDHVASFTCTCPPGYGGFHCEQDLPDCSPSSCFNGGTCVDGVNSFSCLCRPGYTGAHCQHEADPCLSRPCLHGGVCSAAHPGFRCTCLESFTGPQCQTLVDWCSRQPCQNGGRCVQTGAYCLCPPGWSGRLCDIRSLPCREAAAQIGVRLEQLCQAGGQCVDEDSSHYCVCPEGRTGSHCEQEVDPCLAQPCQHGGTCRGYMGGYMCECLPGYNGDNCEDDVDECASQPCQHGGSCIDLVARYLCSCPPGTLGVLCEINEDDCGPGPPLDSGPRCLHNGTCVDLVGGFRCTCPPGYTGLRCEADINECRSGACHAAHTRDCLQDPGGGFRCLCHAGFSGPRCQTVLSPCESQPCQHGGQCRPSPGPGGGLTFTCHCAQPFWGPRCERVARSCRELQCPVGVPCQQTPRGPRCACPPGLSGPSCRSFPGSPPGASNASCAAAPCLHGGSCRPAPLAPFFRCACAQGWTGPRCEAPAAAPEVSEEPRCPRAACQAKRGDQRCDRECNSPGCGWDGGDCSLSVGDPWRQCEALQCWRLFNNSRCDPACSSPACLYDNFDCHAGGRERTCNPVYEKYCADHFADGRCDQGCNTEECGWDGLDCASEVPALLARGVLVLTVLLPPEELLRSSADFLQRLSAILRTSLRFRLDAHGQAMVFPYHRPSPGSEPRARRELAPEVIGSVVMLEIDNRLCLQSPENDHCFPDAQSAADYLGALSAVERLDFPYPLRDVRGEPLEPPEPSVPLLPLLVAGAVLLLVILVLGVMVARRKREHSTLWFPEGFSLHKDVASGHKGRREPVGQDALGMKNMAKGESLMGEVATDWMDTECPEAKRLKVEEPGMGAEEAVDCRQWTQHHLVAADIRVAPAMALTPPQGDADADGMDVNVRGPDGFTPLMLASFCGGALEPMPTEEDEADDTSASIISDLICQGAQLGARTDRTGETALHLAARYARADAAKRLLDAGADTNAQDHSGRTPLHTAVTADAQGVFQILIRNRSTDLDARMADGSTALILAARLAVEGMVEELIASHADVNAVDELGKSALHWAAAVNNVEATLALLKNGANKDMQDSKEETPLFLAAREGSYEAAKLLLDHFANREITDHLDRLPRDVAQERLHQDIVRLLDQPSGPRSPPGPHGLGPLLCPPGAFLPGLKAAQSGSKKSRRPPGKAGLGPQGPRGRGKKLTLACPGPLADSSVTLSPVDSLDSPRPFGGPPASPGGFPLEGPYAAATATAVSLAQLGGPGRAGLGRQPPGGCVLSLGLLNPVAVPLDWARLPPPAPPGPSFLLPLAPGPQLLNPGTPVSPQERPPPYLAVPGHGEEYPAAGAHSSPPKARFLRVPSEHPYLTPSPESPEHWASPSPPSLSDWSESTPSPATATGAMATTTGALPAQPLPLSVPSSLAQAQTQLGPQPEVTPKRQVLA

[10] = small-molecule microarray binders of probe aEGFR, primary screen, biochemical, biotinylated probe, 635/667 nm fluorescence (AID 1097); conditions: higher = more signal;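 further: probe is a biotinylated anti-EGFR antibody binding compounds printed on slides; score combines fluorescence near 667 nm and signal to noise of each spot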
[11] = tested on: Plasmodium falciparum Sir2 (PF13_0152, Sir2A); assay: pfSir2 binders on small-molecule microarrays, primary screen, biochemical, small-molecule microarray, 635 nm fluorescence (AID 1098); conditions: small-molecule microarray binding, fluorescence 635 nm; higher = more signal;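 further: score merges spot fluorescence intensity with its signal-to-noise ratio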
[12] = small-molecule microarray binders of probe aDKK1, primary screen, biochemical, biotinylated probe, 635/667 nm fluorescence (AID 1099); conditions: higher = more signal;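 further: score merges 667nm spot fluorescence with signal to noise across triplicate slides; reference of the scale not given here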
[13] = small-molecule microarray binders of probe aCHRDL2, primary screen, biochemical, biotinylated probe, 635/667 nm fluorescence (AID 1100); conditions: higher = more signal
[14] = splicing luciferase reporter signal modulators, primary screen, spliceosome inhibition project, cell-based, HEK293, splice +/- reporter (AID 1101); conditions: luminescence, 24 h, higher = more signal, called active from +8 up or from −8 down;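 further: HEK293 cells carrying a splicing-competent luciferase reporter gene; test concentration not given here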
[15] = target: Fibroblast growth factor 10 (Homo sapiens) (UniProt O15520); assay: FGF10 binders on small-molecule microarrays, primary screen, biochemical, small-molecule microarray, 635 nm fluorescence (AID 1102); conditions: FGF10 binding, fluorescence 635 nm, higher = more signal
Sequence of Fibroblast growth factor 10 (Homo sapiens) (O15520 whole entry, looked up): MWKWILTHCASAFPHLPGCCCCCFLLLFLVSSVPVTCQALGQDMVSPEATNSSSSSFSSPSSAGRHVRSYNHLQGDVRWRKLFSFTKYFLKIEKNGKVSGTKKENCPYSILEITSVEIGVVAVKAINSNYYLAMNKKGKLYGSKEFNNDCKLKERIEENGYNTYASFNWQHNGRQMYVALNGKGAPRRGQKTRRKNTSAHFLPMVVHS

[16] = tested on: glycogen synthase kinase-3 (GSK3A per assay name; protocol says GSK3B); assay: GSK3 binders on small-molecule microarrays, primary screen, biochemical, small-molecule microarray, 635 nm fluorescence, GSK3A (AID 1103); conditions: small-molecule microarray binding, fluorescence 635 nm; higher = more signal; further: the record names both GSK3A and GSK3B
[17] = target: Epidermal growth factor receptor (Homo sapiens) (UniProt P00533); assay: EGFR binders on small-molecule microarrays, primary screen, biochemical, small-molecule microarray, 635 nm fluorescence (AID 1104); conditions: EGFR binding, higher = more signal;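 further: score merges 667 nm emission intensity with spot signal to noise over triplicate slides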
Sequence of Epidermal growth factor receptor (Homo sapiens) (P00533 whole entry, looked up): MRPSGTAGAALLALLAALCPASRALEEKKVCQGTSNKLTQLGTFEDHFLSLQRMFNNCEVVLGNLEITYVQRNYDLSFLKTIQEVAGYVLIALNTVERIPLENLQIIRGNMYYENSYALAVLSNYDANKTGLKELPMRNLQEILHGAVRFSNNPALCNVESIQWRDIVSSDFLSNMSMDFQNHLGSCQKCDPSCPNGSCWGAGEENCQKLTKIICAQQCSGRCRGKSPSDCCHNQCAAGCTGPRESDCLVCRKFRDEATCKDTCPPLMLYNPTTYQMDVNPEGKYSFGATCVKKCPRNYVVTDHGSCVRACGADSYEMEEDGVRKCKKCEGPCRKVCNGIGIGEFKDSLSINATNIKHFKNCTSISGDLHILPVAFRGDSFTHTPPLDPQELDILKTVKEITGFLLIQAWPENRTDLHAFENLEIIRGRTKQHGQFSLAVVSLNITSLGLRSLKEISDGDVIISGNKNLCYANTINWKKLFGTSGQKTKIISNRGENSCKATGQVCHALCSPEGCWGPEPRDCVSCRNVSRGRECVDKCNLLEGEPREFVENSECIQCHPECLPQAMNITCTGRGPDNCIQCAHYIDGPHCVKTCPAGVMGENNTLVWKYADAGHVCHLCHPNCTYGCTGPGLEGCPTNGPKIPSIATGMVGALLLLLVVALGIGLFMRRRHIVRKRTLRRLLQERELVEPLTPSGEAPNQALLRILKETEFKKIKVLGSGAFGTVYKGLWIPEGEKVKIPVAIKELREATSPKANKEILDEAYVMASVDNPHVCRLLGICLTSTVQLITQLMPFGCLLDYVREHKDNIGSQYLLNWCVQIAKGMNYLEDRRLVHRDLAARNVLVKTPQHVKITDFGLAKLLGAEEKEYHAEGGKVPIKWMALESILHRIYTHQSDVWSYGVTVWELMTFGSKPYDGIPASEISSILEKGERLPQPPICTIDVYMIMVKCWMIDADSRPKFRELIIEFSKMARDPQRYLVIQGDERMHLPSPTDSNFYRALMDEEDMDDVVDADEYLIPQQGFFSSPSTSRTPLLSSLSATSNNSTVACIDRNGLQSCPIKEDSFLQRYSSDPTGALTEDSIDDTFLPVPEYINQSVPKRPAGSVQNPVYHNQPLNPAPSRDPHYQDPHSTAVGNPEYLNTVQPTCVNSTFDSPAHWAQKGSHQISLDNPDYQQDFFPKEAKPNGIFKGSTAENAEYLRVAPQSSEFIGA

[18] = target: Follistatin-related protein 3 (Homo sapiens) (UniProt O95633); assay: FSTL3 binders on small-molecule microarrays, primary screen, biochemical, small-molecule microarray, 635 nm fluorescence (AID 1105); conditions: FSTL3 binding, higher = more signal;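 further: score merges emission near 667 nm and signal to noise per printed spot across three slides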
Sequence of Follistatin-related protein 3 (Homo sapiens) (O95633 whole entry, looked up): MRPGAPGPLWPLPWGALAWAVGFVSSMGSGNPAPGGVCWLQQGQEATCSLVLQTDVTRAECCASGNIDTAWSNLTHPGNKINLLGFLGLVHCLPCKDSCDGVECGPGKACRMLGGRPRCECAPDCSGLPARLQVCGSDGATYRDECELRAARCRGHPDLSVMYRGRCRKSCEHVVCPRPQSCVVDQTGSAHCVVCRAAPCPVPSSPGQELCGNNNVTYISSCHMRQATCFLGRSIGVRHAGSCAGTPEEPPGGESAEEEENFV

[19] = target: Dickkopf-related protein 1 (Homo sapiens) (UniProt O94907); assay: DKK1 binders on small-molecule microarrays, primary screen, biochemical, small-molecule microarray, 635 nm fluorescence scan (AID 1106); conditions: DKK1 binding, higher = more signal;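 further: score merges emission near 667 nm with signal to noise over three replicate slides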
Sequence of Dickkopf-related protein 1 (Homo sapiens) (O94907 whole entry, looked up): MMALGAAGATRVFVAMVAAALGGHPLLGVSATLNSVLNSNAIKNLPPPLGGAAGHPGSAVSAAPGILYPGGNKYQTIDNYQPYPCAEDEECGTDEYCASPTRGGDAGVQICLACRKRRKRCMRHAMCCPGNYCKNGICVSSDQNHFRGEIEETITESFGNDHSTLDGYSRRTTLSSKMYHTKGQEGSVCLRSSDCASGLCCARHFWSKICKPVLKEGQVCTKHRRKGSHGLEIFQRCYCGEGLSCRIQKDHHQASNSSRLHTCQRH

[20] = tested on: Inhibin beta A chain (activin A); assay: INHBA (activin A) binders on microarrays, primary screen, biochemical, small-molecule microarray, 635 nm fluorescence scan (AID 1107); conditions: small-molecule microarray binding, higher = more signal;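 further: mouse activin A protein probed at 4.33 µg/mL on printed slides; score merges bound-protein fluorescence near 667 nm with spot signal-to-noise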

SMILES | composite z-score [1] | z-score [2] | z-score [3] | z-score [4] | composite z-score [5] | z-score [6] | composite z-score [7] | composite z-score [8] | composite z-score [9] | composite z-score [10] | composite z-score [11] | composite z-score [12] | composite z-score [13] | z-score [14] | composite z-score [15] | composite z-score [16] | composite z-score [17] | composite z-score [18] | composite z-score [19] | composite z-score [20]
COC(=O)C(CC#Cc1ccc2c(c1)[C@]1(C(=O)N2)[C@H](c2ccccc2OCCO)N2[C@H](c3ccccc3)[C@H](c3ccccc3)OC(=O)[C@H]2[C@@H]1C(=O)O)C(=O)OC | 1.57 | 2.46 (inactive) | 0.521 (inactive) | -0.188 (inactive) | 2.37 | 0.871 (inactive) | 0.264 | 0.793 | 0.691 | -0.0032 | 1.49 | 0.666 | 0.0004 | -0.597 (inactive) | 0.738 | 0.93 | 0.28 | 0.356 | 0.278 | 1.04
CC(C)NC(=O)[C@@]1(Cc2ccccc2I)c2ccccc2C(=O)N(Cc2ccccc2Cl)[C@H]1c1ccc(CO)cc1 | 1.51 | 1.14 (inactive) | -0.199 (inactive) | 1.39 (inactive) | 2.59 | -0.406 (inactive) | -0.0441 | 0.607 | 1.08 | -0.0181 | 0.972 | 0.13 | 0.156 | -0.833 (inactive) | 1.1 | 1.16 | 0.355 | 0.575 | 0.533 | 0.529
COc1ccc([Si](C)(C)[C@H]2[C@H](CCn3cc([C@H](O)c4ccccc4)nn3)O[C@@]3(C(=O)N(C)c4ccccc43)[C@@H]2C)cc1 | -0.133 | -2.61 (inactive) | 0.644 (inactive) | -0.254 (inactive) | 0.446 | 0.271 (inactive) | -0.0317 | 0.176 | 0.133 | -0.171 | 1.17 | -0.0149 | 0.376 | 1.11 (inactive) | -0.133 | -0.621 | -0.55 | -0.165 | -0.529 | 0.209
NCCCCCCNC(=O)[C@H]1C[C@H]2C(=O)N[C@@H](Cc3ccccc3)C(=O)N2[C@H]1c1cccc(OCCO)c1 | 0.753 | 0.106 (inactive) | 0.269 (inactive) | -0.689 (inactive) | 1.66 | 0.524 (inactive) | 0.255 | 0.337 | 0.347 | 0.0562 | 0.809 | 0.682 | 0.713 | -0.895 (inactive) | 0.324 | 0.0638 | 0.13 | 0.362 | -0.0608 | 0.101
CC(=O)Nc1cc(Br)ccc1C(=O)NCc1ccccc1 | 0.717 | -1.76 (inactive) | -6.28 (inactive) | -1.98 (inactive) | 2.06 | 0.0591 (inactive) | -0.0778 | -0.0557 | 0.199 | -0.111 | 0.695 | -0.0601 | 0.416 | -0.508 (inactive) | -0.158 | 0.0021 | -0.274 | -0.187 | -0.221 | 0.305
CCCC[C@@H]1C[C@H]1[C@@H](NC(=O)c1cccnc1)c1ccc(Cl)cc1 | -2.81 | -25 (active) | -15.4 (active) | 0.887 (inactive) | 0.208 | -3.26 (inactive) | -0.165 | -2.93 | -2.46 | -0.428 | -1.89 | 0.636 | 1.38 | -2.46 (inactive) | -2.18 | -2.37 | -2.19 | -2.37 | -2.48 | 0.0159
O=C1OCCC=C[C@H]2OC34C=CCN(c5ccc(Cl)cc5)C(=O)[C@H]3N(CCCO)C(=O)[C@@H]4C12 (stereo not given in full) | -0.827 | -0.0304 (inactive) | -1.36 (inactive) | 0.0341 (inactive) | -1.28 | 1.31 (inactive) | 0.0058 | -0.469 | -0.792 | -0.116 | -0.41 | -0.227 | 0.0093 | -1.29 (inactive) | 0.0364 | -1.4 | -0.522 | -0.181 | -0.455 | 1.52
COc1ccc([C@H]2C[C@H]3C(I)=C[C@@H]2C(=O)[C@]32CO2)cc1 | -0.639 | -1.61 (inactive) | -15.3 (active) | -1.79 (inactive) | -0.83 | 1.6 (inactive) | -0.161 | 0.387 | 0.816 | -0.135 | 0.802 | 0.168 | -0.206 | -0.568 (inactive) | 0.66 | -0.611 | -0.0989 | 0.926 | 0.726 | 0.508
C[N+](C)(C)CCCC[C@@H]1NC(=O)[C@@H]2C[C@H](C(=O)NCCCCCCNC(=O)CS)[C@H](c3ccc(O)cc3)N2C1=O | 0.567 | 0.562 (inactive) | -0.0042 (inactive) | 0.525 (inactive) | 0.479 | -0.0327 (inactive) | -0.115 | -0.533 | -0.627 | -0.225 | 1.09 | -0.0559 | 0.492 | 0.00498 (inactive) | -0.387 | -1.28 | -0.502 | -1.58 | -0.141 | -0.655
C=CC[C@@]1(C(=O)N2CCCCC2)N=C(c2ccc(OCCCO)cc2)O[C@@H]1c1ccccc1CN=[N+]=[N-] | 1.55 | -1.87 (inactive) | 0.0315 (inactive) | 0.819 (inactive) | 3.67 | 0.912 (inactive) | 0.178 | 0.648 | 1.08 | 0.0528 | 1.23 | 0.952 | 1.04 | -0.431 (inactive) | 0.666 | -0.0684 | 0.17 | 1.15 | -0.187 | 0.711
